Active and inactive are the calls of the source. No rule for the calls is given here.
Target: Pantothenate synthetase (Mycobacterium tuberculosis (strain ATCC 25618 / H37Rv)) (UniProt P9WIL5)
Assay: Coupled enzyme confirmation of inhibitors against recombinant Mtb PanC (AID 375);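 also: 0% = full reaction with vehicle and 100% = no enzyme background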
Settings: coupled enzyme assay; at 10 µM, hits give high values

Pantothenate synthetase (Mycobacterium tuberculosis (strain ATCC 25618 / H37Rv)), sequence (P9WIL5 whole entry, looked up): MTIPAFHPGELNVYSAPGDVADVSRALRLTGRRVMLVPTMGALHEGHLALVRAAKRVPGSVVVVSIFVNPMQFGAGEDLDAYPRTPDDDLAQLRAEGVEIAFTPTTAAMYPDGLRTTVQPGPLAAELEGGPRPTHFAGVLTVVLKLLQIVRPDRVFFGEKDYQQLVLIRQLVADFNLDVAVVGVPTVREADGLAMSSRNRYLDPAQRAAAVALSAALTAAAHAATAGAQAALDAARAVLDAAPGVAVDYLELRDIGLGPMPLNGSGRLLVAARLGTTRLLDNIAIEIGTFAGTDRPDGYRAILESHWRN

Row | SMILES | inhibition
1 | Cc1ccc(CSC2=NCCN2C(=O)C2CC2)cc1 | 2% (inactive)
2 | Cc1nn(-c2ccccc2)c2c1C(O)n1c(nc3ccccc31)S2 (centres undefined) | 2% (inactive)
3 | COC(=O)Cn1c2c(c3cc(C)ccc31)CCCC2 | 1% (inactive)
4 | c1ccc(-c2csc(N3CCCCCC3)n2)cc1 | 4% (inactive)
5 | CC1(C)OC(=O)C(=CNc2ccccc2F)C(=O)O1 | 0% (inactive)
6 | COc1ccc(S(=O)(=O)Nc2ccc(S(=O)(=O)N3CCCCC3)cc2)cc1OC | 0% (inactive)
7 | CCCCCC(=O)N1CC2(C)CN(C(=O)CCCCC)CC(C)(C1)C2=O | 0% (inactive)
8 | COc1cc(C(=O)Nc2ccc(-n3cnnn3)c(C)c2)cc(OC)c1OC | 0% (inactive)
9 | COc1ccc(OC)c(CNC(=O)CCN2C(=O)COc3ccccc32)c1 | 5% (inactive)
10 | Cn1c(=O)c2c(nc(SCC(=O)O)n2Cc2cccc(C(F)(F)F)c2)n(C)c1=O | 8% (inactive)
11 | O=C(NC(C(=O)c1ccccc1)N1CCOCC1)c1cccs1 (centres undefined) | 0% (inactive)
12 | CCc1[nH]nc2c1C(c1ccncc1)C(C#N)=C(N)O2 (centres undefined) | 4% (inactive)
13 | CCN1CCN(C(=O)c2cn(CCOC)c(=O)c3c2c2ccccc2n3C)CC1 | 1% (inactive)
14 | NC(=O)c1oc2ccc(Cl)cc2c1NC(=O)CN1CCOCC1 | 1% (inactive)
15 | COc1ccc(N2CCN(Cc3nc(-c4ccc(Cl)cc4Cl)no3)CC2)cc1 | 6% (inactive)
16 | O=C(NCCC1=CCCCC1)C1CCN(S(=O)(=O)c2cnc[nH]2)CC1 | 2% (inactive)
17 | CC(C)CN(C(=O)COC(=O)Cc1n[nH]c(=O)c2ccccc12)C1CCS(=O)(=O)C1 (centres undefined) | 2% (inactive)
18 | COc1ccccc1-c1nnc(SCC(=O)N2CC(C)CC(C)C2)o1 (centres undefined) | 4% (inactive)
19 | OCCNC1=NCCN1 | 1% (inactive)
20 | c1ccc(SCc2nc3ccccc3[nH]2)nc1 | 4% (inactive)

Row | SMILES | inhibition
21 | CCn1cc(C2=NOC(C(=O)Nc3cc(C)nn3-c3ccccc3)C2)c(C)n1 (centres undefined) | 0% (inactive)
22 | CCOC(=O)Cn1c(CN2CCN(c3cccc(Cl)c3)CC2)nc2c1c(=O)[nH]c(=O)n2C | 0% (inactive)
23 | COC(=O)c1ccc(NC2(C#N)C(=O)Nc3ccccc32)cc1 (centres undefined) | 0% (inactive)
24 | Cc1ccc2nc(CSc3nnc(-c4ccco4)n3-c3ccccc3)cc(=O)n2c1 | 4% (inactive)
25 | CCN(CC)CCCN1C(=O)C(=O)/C(=C(/O)c2ccc(C)cc2)C1c1ccccn1 (centres undefined) | 3% (inactive)
26 | O=C(CSc1ncnc2c1oc1ccccc12)Nc1ccccc1F | 2% (inactive)
27 | CC/C(O)=C(/C#N)c1nnc2n1CCCCC2 | 5% (inactive)
28 | CCOC(=O)CC1(CC(=O)OCC)NC(=O)c2c(C)sc(C(=O)OCC)c2N1 | 1% (inactive)
29 | COc1ccc(CC(=O)Nc2ccc(OC)c(NC(=O)c3ccco3)c2)cc1 | 7% (inactive)
30 | CCCOc1ccc(NC2=CC(=O)CC(C)(C)C2)cc1 | 0% (inactive)
31 | O=c1c2cn[nH]c2nc(SCc2ccc3c(c2)OCCO3)n1-c1ccccc1 | 3% (inactive)
32 | O=C(c1cn(-c2ccccc2)nc1-c1cccs1)N1CCN(c2ccccn2)CC1 | 2% (inactive)
33 | CS(=O)(=O)N(CC(=O)NC1CC1)c1cccc(F)c1 | 0% (inactive)
34 | C=C(C)C1Cc2c(C)nn(-c3nc(C)cc(C)n3)c2C1 (centres undefined) | 0% (inactive)
35 | CCN1C(=O)OC2(CCCCC2)C1(C)O (centres undefined) | 0% (inactive)
36 | c1ccc(CC2CCN(C(c3cccs3)c3nnnn3C3CCCC3)CC2)cc1 (centres undefined) | 3% (inactive)
37 | CCOC(=O)CSc1nn(C)c(=S)s1 | 6% (inactive)
38 | CCC(C)OC(=O)c1[nH]c2c(c1C)C(=O)CC(c1ccc(N(C)C)cc1)C2 (centres undefined) | 0% (inactive)
39 | Cc1c(C(=O)Nc2nnc(C(F)(F)F)s2)oc2ccccc12 | 5% (inactive)
